Sfp PPTase inh: qHTS Assay for Inhibitors of Bacillus subtilis Sfp phosphopantetheinyl transferase (PPTase) | 4'-phosphopantetheinyl transferase ffp (Bacillus subtilis), Q9F4F7 | Biochemical Sfp PPTase activity, qHTS | Potency, µM, hits mostly inhibitors | 310,000 tested, 3.5% active | AID 1490, 2009;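 further: the enzyme is Sfp with the accession as filed and its product quenches rhodamine fluorescence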
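Fluorescence-quenching assay with 15 nM Sfp, 5 uM rhodamine-CoA and 12.5 uM BHQ-2-labelled ybbR peptide in pH 7.6 Hepes/MgCl2 buffer. Enzyme was pre-incubated with compound for 15 min at room temperature. Rate was taken from the 30-min fluorescence change (525/598 nm).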
BAZ2B inh: qHTS Assay for Inhibitors of BAZ2B | AID 504333, 2011 | Bromodomain adjacent to zinc finger domain protein 2B (Homo sapiens), Q9UIF8 | AlphaScreen BAZ2B-H3K14Ac peptide displacement | Potency, µM (titrated, usually from 114 µM), most hits filed as inhibitors | 360,000 tested, 4.4% active; further: nearly all actives have a fitted effect of over 60% in size
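AlphaScreen displacement: compounds (up to 110uM) incubated 30 min at room temperature with a preformed 50 nM BAZ2B/50 nM biotinylated H3K14Ac peptide complex in PBS pH 7.4 with Tween-20. Donor and acceptor beads at 10 ug/mL final added, 20 min light-protected before reading.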
JMJD2A Tudor inh: qHTS Assay for Inhibitors of JMJD2A-Tudor Domain; 390,000 tested, 4.4% active; AlphaScreen JMJD2A-Tudor / H3K4me3 peptide binding; Potency, µM (doses to about 114 µM), usual class: inhibitors; Lysine-specific demethylase 4A (Homo sapiens), O75164; further: nearly all actives have a fitted effect of over 50% in size
HP1b chromo inh: HTS for Inhibitors of HP1-beta Chromodomain Interactions with Methylated Histone Tails; 390,000 tested, 0.56% active; AlphaScreen HP1-beta / biotin-H3K9me3 peptide binding; AID 540317, 2011; Chromobox protein homolog 1 (Homo sapiens), P83916; Potency, µM (titrated, usually from 114 µM), hits mostly inhibitors; further: nearly all actives have a fitted effect of over 70% in size
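AlphaScreen: HP1-beta (50 nM) preformed 30 min with biotin-H3(1-18)K9me3 peptide (50 nM) in PBS pH 7.4, 0.01% Tween-20. Compound added for 30 min at RT, then streptavidin donor/nickel chelate acceptor beads (10 ug/mL) for 30 min.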
G9a block: qHTS Assay for Inhibitors of Histone Lysine Methyltransferase G9a. Histone-lysine N-methyltransferase EHMT2 (Homo sapiens), Q96KQ7. G9a H3K9 monomethylation, AlphaScreen, 2 h. Potency, µM (top dose mostly 102 µM), hits mostly inhibitors. 350,000 tested, 8.8% active. AID 504332, 2011; further: nearly all actives have a fitted effect of over 75% in size
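Quantitative HTS format: methyltransferase activity on a biotin-tagged H3K9 peptide is measured by AlphaScreen, using a rabbit anti-monomethyl-H3K9 antibody with streptavidin donor and anti-IgG acceptor beads. Final levels are 20 nM enzyme, 500 nM peptide, 20 uM SAM; 2 h RT.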
PLK1 PBD inh: qHTS for Inhibitors of PLK1-PDB (polo-like kinase 1 - polo-box domain): Primary Screen | Potency, µM, usual class: inhibitors | AID 720504, 2013 | 360,000 tested, 2.8% active | Serine/threonine-protein kinase PLK1 (Homo sapiens), P53350 | Plk1 PBD binding of FITC phosphopeptide, fluorescence polarization; further: series mostly up to about 57 µM; nearly all actives have a fitted effect of over 65% in size
A number is an active result; i = inactive; ? = inconclusive; nt = no result shown; ! = not confirmed by another sample; [ ] = dose if it differs, or a comment. In the library only some 12% were active in any assay of this set; here they are far more common. The call rests on the fitted dose curve; in most records, active means well fitted curve in the direction sought with a large enough effect; inconclusive means small, poorly fitted or top-dose-only effect, or another doubt; inactive means no such curve, though single readings can be large; an effect the other way counts as inactive or inconclusive.

SMILES	Sfp PPTase inh	BAZ2B inh	JMJD2A Tudor inh	HP1b chromo inh	G9a block	PLK1 PBD inh
CC1=CSC2=NC(=O)/C(=C/c3cccc(OC(=O)c4ccco4)c3)C(=N)N12	i	?	i	i	?	i
CC/C=C\C/C=C\C/C=C\C/C=C\C/C=C\C/C=C\CCC(=O)O	79.4µM!	nt	nt	nt	7.08µM	nt
C=CCn1c(CSCc2ccccc2)nnc1SCC(=O)NCc1ccccc1	i	i	i	i	i	i
O=C(c1csnn1)N1CCC2(CC1)CN(c1ccncc1)C2	i	nt	nt	nt	i[12.7 µM]	nt
O=C(NCCCn1ccnc1)/C(=C/c1ccco1)NC(=O)c1ccccc1	nt	nt	i	i	nt	i
Cc1ccc(C)c(NC(=O)CN(C)C(C)C(=O)N2CCCC2)c1 (centres undefined)	nt	nt	i	i	nt	i
O=C(CN1C(=O)NC2(CCc3ccccc32)C1=O)c1c[nH]c2ccccc12 (centres undefined)	nt	i	i	i	?	i
O=C(CCN1CCCCC1)Nn1c(=S)[nH]c2ccccc2c1=O	50.1µM	?	0.708µM	i	?	i
O=C(CSc1ncc(C(F)(F)F)cc1Cl)N1CCN(S(=O)(=O)c2ccc3ccccc3c2)CC1	i	i	?	i	i	24µM
CCOC(=O)c1ccc(NC(=O)CN2Cc3ccccc3C2=O)cc1	nt	i	i	i	i	nt
Cc1ccc(N2C(=O)CSC23C(=O)N(CC(=O)NCc2ccccc2)c2ccccc23)cc1 (centres undefined)	nt	i	i	i	i	nt
COc1ccc2c(c1OC)C(Cc1ccccc1)N1CCc3cc4c(cc3C1=C2)OCO4 (centres undefined)	50.1µM	nt	nt	nt	nt	nt
CC(=O)Nc1cncc(-c2ccccc2N(C)C)n1	nt	nt	nt	nt	nt	i
O=C1c2ccccc2C(=O)N1CC(O)COCc1ccccc1 (centres undefined)	i	i	i	i	i[0.501 µM]	i
CC(=O)c1cc(NC(=O)c2ccc(Cl)cc2)c(=O)oc1/C=C/N(C)C	56µM	i	i	i	?	i
CCN1C/C(=C/c2ccc(N3CCOCC3)cc2)C(=O)/C(=C/c2ccc(N3CCOCC3)cc2)C1	?	?	i	i	39.8µM	i
c1csc(CNc2ccnc(-c3ccoc3)n2)c1	79.4µM	nt	nt	nt	i[0.501 µM]	nt
Oc1ccc2ccccc2c1C=NCc1cn2ccsc2n1	i	i	?	i	8.9µM	?
COc1cc(/C=N\n2nnnc2N)ccc1OCc1ccc(F)cc1	i	i	i	i	i	i
COC(=O)c1ccc(S(=O)(=O)c2ccccc2)c(N)c1	i	i	i	i	i	i
Cc1nnc2c(N3CCN(c4ccccc4F)CC3)nc3ccc(C(=O)c4ccccc4)cc3n12	nt	i	i	i	i	nt
O=C(O)C1C2CCC(O2)C1C(=O)Nc1ccc(OC(F)F)cc1 (centres undefined)	i	i	i	i	i	i
COc1cc(C(=O)n2nc(-c3ccco3)nc2NCc2ccc(Cl)cc2)cc(OC)c1OC	nt	i	i	i	i	nt
CCC(CC)C(=O)Nc1cccc(/C(C)=N/NC(=O)c2ccccc2Cl)c1	i	i	i[11.4 µM]	i	i[12.7 µM]	26.7µM
CC(=O)Nc1ccc(S(=O)(=O)N2CCN(C(=O)c3ncoc3-c3ccc(C)cc3)CC2)cc1	i	i	i	i	i	i
CC(C)N(C(=O)COC(=O)c1cncc(Br)c1)C(C)C	i	i	?	i	i	21.2µM
O=C(CSc1ccc(-c2ccccn2)nn1)NC1CCCCC1	i	4µM	3.5µM	i	i	i
COc1cccc2c(=O)c3c([nH]c12)OC(C)(C)C3	nt	nt	i	i	nt	i
Brc1ccc(CN2CCN(Cc3c[nH]c4ccccc34)CC2)cc1	56.2µM	39.8µM	2.24µM	22.4µM	50.1µM	i
